Results published in PubChem BioAssay.
Active and inactive are the calls of the source.

What was measured:
[1] = E. coli DRC41 culture turbidity changes, primary screen, E. coli filamentation inducer project, strain DRC41, OD650, 48 h (AID 1152);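 also: E. coli MC1000 strain DRC41 lacking acrAB efflux pump and sulA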; conditions: E. coli DRC41 (acrAB sulA), higher = more signal, called active from +8 up or from −8 down
[2] = small-molecule binders of probe aLefty1, primary screen, biochemical, small-molecule microarray, 635/667 nm fluorescence (AID 1153); conditions: higher = more signal;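 also: score merges spot fluorescence with signal-to-noise ratio from the scanned slide images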
[3] = PSAC antagonists in infected red cells, primary screen, cell-based, P. falciparum Indochina, OD700, 1 h (AID 1154); conditions: P. falciparum Indochina infected RBC osmotic lysis, higher = more signal, called active from +8 up or from −8 down
[4] = PSAC antagonists in infected red cells, primary screen, cell-based, P. falciparum Indochina, OD700, 2 h (AID 1155);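 also: lysis reports solute entry through the parasite surface anion channel PSAC; channel blockers reduce lysis of infected cells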; conditions: P. falciparum Indochina infected erythrocytes, osmotic lysis OD700; higher = more signal, called active from +8 up or from −8 down
[5] = osmotic lysis modulators in infected erythrocytes, primary screen, PSAC antagonist project, cell-based, P. falciparum Indochina, OD700, 3 h (AID 1156); conditions: higher = more signal, called active from +8 up or from −8 down
[6] = PSAC antagonists in infected red cells, primary screen, cell-based, P. falciparum Indochina, OD700, 18 h (AID 1157); conditions: P. falciparum Indochina infected erythrocytes, osmotic lysis OD700, 18 h; higher = more signal, called active from +8 up or from −8 down
[7] = modulators of S6 phosphorylation in cells, primary screen, cell-based, A549, cytoblot, luminescence, serum-stimulated (AID 1158); conditions: A549 phospho-S6 cytoblot, 5 h, higher = more signal;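 also: serum-stimulated A549 lung adenocarcinoma cells; signal is phosphorylated S6 detected by cytoblot immunostaining with HRP secondary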
[8] = molecular target: NADPH oxidase 2 (Homo sapiens) (UniProt P04839); experiment: NOX2-dependent H2O2 signal modulators, primary screen, NOX inhibitor project, cell-based, HEK293-NOX2, PMA-stimulated, Amplex Red fluorescence (AID 1159); conditions: 45 min, higher = more signal, called active from +8 up or from −8 down; also: test concentration not given here
[9] = molecular target: NADPH oxidase 4 (Homo sapiens) (UniProt Q9NPH5); experiment: NOX4-dependent H2O2 signal modulators, primary screen, NOX inhibitor project, cell-based, HEK293-NOX4, tetracycline-induced, Amplex Red fluorescence (AID 1160); conditions: 45 min, higher = more signal, called active from +8 up or from −8 down
[10] = molecular target: NADPH oxidase 5 (Homo sapiens) (UniProt Q96PH1); experiment: NOX5-dependent H2O2 signal modulators, primary screen, NOX inhibitor project, cell-based, HEK293-NOX5, Amplex Red fluorescence (AID 1161); conditions: HEK293-NOX5, ionomycin, 45 min, higher = more signal
[11] = A549 cell viability effects, profiling panel, calcein-AM fluorescence, 48 h, basal (AID 1162); conditions: higher = more signal; also: test concentration not given here
[12] = adipocyte viability effects, profiling panel, cell-based, 3T3-L1 adipocytes, calcein-AM fluorescence, 48 h, basal (AID 1163); conditions: 3T3-L1 adipocytes viability, higher = more signal; also: test concentration not given here
[13] = HepG2 cell viability effects, profiling panel, calcein-AM fluorescence, 48 h, basal (AID 1164); conditions: higher = more signal; also: test concentration not given here
[14] = MM1S cell viability effects, profiling panel, calcein-AM fluorescence, 48 h, basal (AID 1165); conditions: higher = more signal;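 also: viability of MM1S multiple myeloma cells under basal unstimulated conditions; test concentration not given here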
[15] = basal RPMI8226 viability, no added stimulus, profiling panel, cell-based, calcein-AM fluorescence, 48 h, PK04 Diversity Set (AID 1166); conditions: RPMI8226 myeloma viability, higher = more signal;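 also: cells grown under basal conditions without added stimulus; test concentration not given here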
[16] = basal HepG2 mitochondrial membrane potential changes, profiling panel, cell-based, JC-1 fluorescence, 24 h, 100 nL compound (AID 1167); conditions: higher = more signal; also: test concentration not given here
[17] = basal 3T3-L1 adipocyte mitochondrial potential changes, profiling panel, cell-based, JC-1 fluorescence, 3T3-L1 adipocytes, 24 h, 100 nL compound (AID 1168); conditions: JC-1 mitochondrial fluorescence, higher = more signal, called active from +8 up or from −8 down; also: test concentration not given here
[18] = basal RPMI8226 mitochondrial membrane potential changes, profiling panel, cell-based, JC-1 fluorescence, 24 h, 100 nL compound (AID 1169); conditions: RPMI8226 myeloma, JC-1 mitochondrial potential fluorescence, higher = more signal; also: test concentration not given here
[19] = basal MM1S mitochondrial membrane potential changes, profiling panel, cell-based, JC-1 fluorescence, 24 h, 100 nL compound (AID 1170); conditions: higher = more signal; also: test concentration not given here
[20] = A549 lung cancer cell viability effects, profiling panel, resazurin fluorescence, 24 h, PK04 Diversity Set (AID 1171); conditions: higher = more signal, called active from +8 up or from −8 down; also: test concentration not given here

Chain of NADPH oxidase 2 (Homo sapiens) (P04839 whole entry, looked up): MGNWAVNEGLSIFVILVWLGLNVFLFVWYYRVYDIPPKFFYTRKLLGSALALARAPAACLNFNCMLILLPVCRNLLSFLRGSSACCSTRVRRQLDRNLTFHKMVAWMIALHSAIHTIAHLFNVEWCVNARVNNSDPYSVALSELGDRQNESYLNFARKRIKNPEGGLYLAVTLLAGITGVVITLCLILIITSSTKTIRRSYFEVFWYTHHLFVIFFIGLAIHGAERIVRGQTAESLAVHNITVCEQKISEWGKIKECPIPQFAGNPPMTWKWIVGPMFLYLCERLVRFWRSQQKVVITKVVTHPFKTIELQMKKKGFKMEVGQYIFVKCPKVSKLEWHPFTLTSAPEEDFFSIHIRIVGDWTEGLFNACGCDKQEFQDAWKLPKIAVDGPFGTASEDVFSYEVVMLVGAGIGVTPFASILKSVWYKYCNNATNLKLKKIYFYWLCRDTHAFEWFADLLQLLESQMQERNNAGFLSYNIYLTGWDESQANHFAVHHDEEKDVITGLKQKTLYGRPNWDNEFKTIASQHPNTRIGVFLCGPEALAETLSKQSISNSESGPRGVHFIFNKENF
Chain of NADPH oxidase 5 (Homo sapiens) (Q96PH1 whole entry, looked up): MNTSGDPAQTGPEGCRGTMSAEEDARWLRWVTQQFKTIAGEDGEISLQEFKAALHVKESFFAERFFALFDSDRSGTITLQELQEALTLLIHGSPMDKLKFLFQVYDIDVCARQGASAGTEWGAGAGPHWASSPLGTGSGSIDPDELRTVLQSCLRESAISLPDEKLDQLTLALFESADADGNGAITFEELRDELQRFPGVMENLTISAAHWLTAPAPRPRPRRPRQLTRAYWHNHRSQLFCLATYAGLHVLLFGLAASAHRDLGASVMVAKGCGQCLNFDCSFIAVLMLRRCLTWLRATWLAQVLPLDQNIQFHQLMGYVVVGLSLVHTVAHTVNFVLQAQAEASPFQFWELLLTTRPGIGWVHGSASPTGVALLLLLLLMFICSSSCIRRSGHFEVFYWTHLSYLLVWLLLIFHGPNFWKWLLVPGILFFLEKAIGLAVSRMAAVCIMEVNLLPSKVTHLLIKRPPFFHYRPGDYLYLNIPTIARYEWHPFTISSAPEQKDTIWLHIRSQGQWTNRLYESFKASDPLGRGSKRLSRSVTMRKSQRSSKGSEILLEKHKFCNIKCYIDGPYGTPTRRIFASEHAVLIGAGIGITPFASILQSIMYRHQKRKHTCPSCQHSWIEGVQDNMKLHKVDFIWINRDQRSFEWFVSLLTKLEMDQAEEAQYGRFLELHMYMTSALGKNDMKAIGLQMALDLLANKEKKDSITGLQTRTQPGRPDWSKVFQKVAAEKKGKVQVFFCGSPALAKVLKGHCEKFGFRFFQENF
Chain of NADPH oxidase 4 (Homo sapiens) (Q9NPH5 whole entry, looked up): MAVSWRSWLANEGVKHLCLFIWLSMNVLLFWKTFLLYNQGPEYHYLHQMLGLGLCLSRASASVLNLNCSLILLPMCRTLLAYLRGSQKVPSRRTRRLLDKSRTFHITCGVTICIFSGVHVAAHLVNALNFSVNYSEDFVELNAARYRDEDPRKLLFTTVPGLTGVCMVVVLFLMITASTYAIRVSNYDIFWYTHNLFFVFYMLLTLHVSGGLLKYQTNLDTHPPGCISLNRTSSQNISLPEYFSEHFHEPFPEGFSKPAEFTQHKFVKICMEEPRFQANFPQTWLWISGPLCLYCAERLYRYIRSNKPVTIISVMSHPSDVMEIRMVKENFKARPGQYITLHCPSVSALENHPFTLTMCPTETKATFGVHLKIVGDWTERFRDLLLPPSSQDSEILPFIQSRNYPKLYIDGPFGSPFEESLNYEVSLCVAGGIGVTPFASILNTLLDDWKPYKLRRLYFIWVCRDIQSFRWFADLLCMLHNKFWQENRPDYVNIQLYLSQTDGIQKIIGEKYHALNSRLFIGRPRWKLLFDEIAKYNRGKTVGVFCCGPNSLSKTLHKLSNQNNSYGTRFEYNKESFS

| Compound | z-score [1] | composite z-score [2] | z-score [3] | z-score [4] | z-score [5] | z-score [6] | z-score [7] | z-score [8] | z-score [9] | z-score [10] | z-score [11] | z-score [12] | z-score [13] | z-score [14] | z-score [15] | z-score [16] | z-score [17] | z-score [18] | z-score [19] | z-score [20] |
| --- | --- | --- | --- | --- | --- | --- | --- | --- | --- | --- | --- | --- | --- | --- | --- | --- | --- | --- | --- | --- |
| NCCCC[C@@H]1NC(=O)[C@H]2C[C@@H](C(=O)NCc3ccc(F)cc3)[C@@H](c3cccc(OCCO)c3)N2C1=O | -0.405 (inactive) | 0.254 | -0.591 (inactive) | 0.157 (inactive) | -0.805 (inactive) | 0.274 (inactive) | -0.325 | 1.88 (inactive) | 0.647 (inactive) | 0.582 | 0.172 | -0.716 | 1.13 | -0.893 | -0.259 | -2.23 | 0.13 (inactive) | -0.968 | -0.894 | 0.858 (inactive) |
| CC(C)CNC(=O)[C@@H]1c2ccccc2C(=O)N(Cc2ccccc2Cl)[C@H]1c1ccc(CO)cc1 | 0.244 (inactive) | -0.133 | 2.54 (inactive) | 0.526 (inactive) | 0.531 (inactive) | 0.181 (inactive) | 0.279 | -0.451 (inactive) | 0.16 (inactive) | -1.75 | -0.103 | 0.187 | -0.228 | -0.242 | -0.183 | 1.01 | -0.0284 (inactive) | 0.13 | 0.438 | 0.914 (inactive) |
| CC(C)C(=C=CC[C@@H](O)c1ccc(OCCO)cc1)CCO | 1.7 (inactive) | -0.0054 | 2.86 (inactive) | -0.421 (inactive) | -0.143 (inactive) | -1.58 (inactive) | 1.42 | -1.47 (inactive) | -0.462 (inactive) | -0.971 | -0.45 | 0.721 | -0.164 | 0.626 | 0.991 | 0.871 | 0.437 (inactive) | -0.21 | -1.11 | 1.22 (inactive) |
| NC(=O)[C@@]1(CCS(=O)(=O)c2ccccc2)COC(c2ccc(OCCCO)cc2)=N1 | 1.05 (inactive) | 0.281 | 22.1 (active) | 4.56 (inactive) | 0.815 (inactive) | 0.939 (inactive) | -0.192 | -2.33 (inactive) | -0.383 (inactive) | -0.124 | -0.339 | -0.519 | 0.344 | -0.0256 | 0.458 | -0.522 | -0.762 (inactive) | -0.436 | -0.942 | -0.721 (inactive) |
| CCN(CC)c1ccc(N2CC=CC34O[C@@H]5C=CCOC(=O)[C@@H]5[C@H]3C(=O)N(CCCO)[C@@H]4C2=O)cc1 (stereo not given in full) | 1.33 (inactive) | 0.027 | 0.246 (inactive) | -0.655 (inactive) | 0.649 (inactive) | -1.36 (inactive) | 4.3 | -0.0266 (inactive) | -0.497 (inactive) | 0.785 | -0.0867 | 1.85 | -0.244 | 1.8 | 0.28 | 0.432 | 0.604 (inactive) | 0.19 | 0.536 | -0.481 (inactive) |
| C=CCOC(=O)[C@H]1[C@@H]2C(=O)O[C@@H](c3ccccc3)[C@@H](c3ccccc3)N2[C@@H](c2ccc(OCCOC(=O)[C@@H]3C[C@@H]4C(=O)N[C@@H](CC(C)C)C(=O)N4[C@@H]3c3ccc(O)cc3)cc2)[C@]12C(=O)Nc1ccc(I)cc12 | 0.833 (inactive) | 0.106 | 2.77 (inactive) | 1.33 (inactive) | 2.31 (inactive) | -1.46 (inactive) | 1.09 | 0.894 (inactive) | 0.499 (inactive) | 1.4 | 0.13 | 0.283 | 1.55 | 0.345 | -0.207 | -1.78 | 1 (inactive) | -0.438 | -0.961 | -0.629 (inactive) |
| COC(=O)[C@@]1(CCC(=O)OC(C)(C)C)N=C(c2ccc(OCCCO)cc2)O[C@H]1c1ccccc1CN=[N+]=[N-] | -0.0301 (inactive) | 0.437 | 21.3 (active) | 6.25 (inactive) | 0.765 (inactive) | 1.4 (inactive) | -0.184 | -1.47 (inactive) | -0.475 (inactive) | -0.802 | -1.06 | -1.3 | -2.51 | -3.2 | -3.95 | -1.7 | -0.472 (inactive) | -1.12 | -1.73 | -0.227 (inactive) |
| CC1CC/C=C\[C@H]2OC34C=CCN(c5ccc(Cl)cc5)C(=O)[C@H]3N(CCCO)C(=O)[C@]4(C)C2C(=O)O1 (stereo not given in full) | -0.836 (inactive) | 0.135 | 0.113 (inactive) | 0.66 (inactive) | -0.338 (inactive) | 0.356 (inactive) | -0.264 | 1.5 (inactive) | -1.22 (inactive) | 2.34 | 0.606 | 0.208 | -0.865 | 1.04 | 0.338 | -0.713 | -0.887 (inactive) | -0.294 | 1.86 | -0.6 (inactive) |
